Measurements: ChEMBL document CHEMBL4513146, “CO-ADD screening of Karazin Kharkiv National University (Ukraine) compounds”
Results with a measured potency or affinity are listed apart.

Experiments:
Staphylococcus aureus = conditions: Concentration 32 ug.mL-1;; ASSAY_TEST Inhibition of Bacterial Growth; detection method Absorption (OD600); MEDIA CAMHB; plate type 384well; NBS; CORNING #3640; time 18 hr
Escherichia coli = conditions: Concentration 32 ug.mL-1;; ASSAY_TEST Inhibition of Bacterial Growth; detection method Absorption (OD600); MEDIA CAMHB; plate type 384well; NBS; CORNING #3640; time 18 hr

| Compound | Inhibition (Staphylococcus aureus) | Inhibition (Escherichia coli) |
| --- | --- | --- |
| Cc1ccc(-c2cc3c4nn(CC(=O)Nc5ccccc5Cl)c(=O)n4ccn3n2)cc1 | 2.52% | -6.02% |
| COc1cc(OC)c(NC(=O)Cn2nc3c(Oc4ccc(C)cc4)nccn3c2=O)cc1Cl | 4.71% | -4.58% |
| Cc1cc(C)c(NC(=O)Cn2nc3c(N4CCCC(C)C4)nccn3c2=O)c(C)c1 (configuration not stated) | -1.28% | -2.83% |
| Cc1ccc(NC(=O)Cn2nc3c(Oc4ccccc4C)nccn3c2=O)cc1F | 8.06% | -0.85% |
| O=C(CSc1nnc2c(=O)n(-c3ccc(F)cc3)ccn12)N1CCN(c2ccccc2F)CC1 | 14.78% | -0.33% |
| C=Cc1ccc(CN(c2ccc(F)cc2)S(=O)(=O)c2ccc3nnc(C)n3c2)cc1 | -1.19% | -7.93% |
| CCc1ccccc1Sc1nccn2c(=O)n(CC(=O)Nc3cccc(C)c3)nc12 | 2.29% | -6.79% |
| COc1ccc(NC(=O)Cn2nc3nc(N4CCOCC4)ccn3c2=O)cc1F | -2.35% | -9.58% |
| Cc1ccc(-c2cc3c4nnc(CCC(=O)N5CCN(c6ccccn6)CC5)n4ccn3n2)cc1C | -0.56% | -4.11% |
| COc1ccc(OC)c(NC(=O)Cn2nc3c4cc(-c5ccc(C)c(C)c5)nn4ccn3c2=O)c1 | 0.06% | -4.32% |
| O=C(Cn1nc2c3cc(-c4ccc(Cl)cc4)nn3ccn2c1=O)NC1CCCC1 | -0.6% | -3.32% |
| COc1ccc(-c2cc3c4nnc(SCC(=O)Nc5cc(F)ccc5C)n4ccn3n2)cc1 | -23.41% | -20.36% |
| COc1ccc(NC(=O)Cn2nc3c(Sc4ccccc4)nc4ccccc4n3c2=O)cc1Cl | -0.59% | -7.36% |
| O=C(Cn1nc2ccc(SCc3ccc(Cl)cc3)nn2c1=O)Nc1ccc(F)c(F)c1 | -1.34% | -2.62% |
| COc1cccc(-n2ccn3c(SCC(=O)c4ccc(C)cc4C)nnc3c2=O)c1 | 12.17% | -2.43% |
| COc1cccc(-n2ccn3c(SCC(=O)c4cccc(Cl)c4)nnc3c2=O)c1 | -1.54% | 0.66% |
| Cc1ccc(CNC(=O)Cn2nc3c(N4CCN(c5ccccc5C)CC4)nccn3c2=O)cc1 | 4.45% | -8.18% |
| O=C(CSc1nnc2c3cc(-c4ccccc4)nn3ccn12)NCc1ccccc1Cl | -4.46% | -7.31% |

| Compound | Inhibition (Staphylococcus aureus) | Inhibition (Escherichia coli) |
| --- | --- | --- |
| O=C(CSc1nnc2c(=O)n(-c3ccccc3)ccn12)c1c[nH]c2ccccc12 | 16.15% | -0.51% |
| Cc1nnc2ccc(S(=O)(=O)N(Cc3ccccc3F)c3ccc(F)cc3)cn12 | -2.33% | -7.33% |
| N#Cc1cccc(Cn2nc3ccc(S(=O)(=O)N4CCCCCC4)cn3c2=O)c1 | 10.44% | -2.41% |
| Cc1ccccc1Cn1nc2c(=O)n(-c3ccc(Br)cc3)ccn2c1=O | 4.33% | 1.73% |
| O=c1c2sccc2n2c(=O)n(Cc3ccc(Br)cc3)nc2n1Cc1cccs1 | -10.81% | -9.69% |
| COc1cc(OC)c(NC(=O)Cn2nc3c(Oc4ccccc4)nccn3c2=O)cc1Cl | -15.01% | -15.59% |
| Cc1ccccc1Oc1nccn2c(=O)n(CC(=O)Nc3ccc(F)cc3F)nc12 | 15.72% | 1.95% |
| Cc1ccccc1Nc1cc(C)n2c(=O)n(CCOc3ccc(F)cc3)nc2n1 | 13.1% | -3.45% |
| O=c1c2sccc2n2c(=O)n(Cc3ccc(Br)cc3)nc2n1CCc1ccccc1 | -9.4% | -11.48% |
| COc1ccccc1CNC(=O)Cn1nc2c(N3CCC(C)CC3)nccn2c1=O | 13.11% | -0.77% |
| Cc1nnc2ccc(S(=O)(=O)N(Cc3cccc(F)c3)c3ccc4c(c3)OCO4)cn12 | -10.23% | -15.4% |
| COc1ccc(NC(=O)CSc2nc3ccccc3n3c(C(C)C)nnc23)cc1Cl | -3.22% | -5.08% |
| COc1cccc(-n2ccn3c(SCc4ccc(F)cc4)nnc3c2=O)c1 | 5.89% | -10.24% |
| CC(C)(C)Sc1ccc2nn(CC(=O)Nc3ccccc3Cl)c(=O)n2n1 | 7.11% | -2.79% |
| COc1ccc(NC(=O)Cn2nc3nc(Nc4ccc(F)cc4)ccn3c2=O)cc1F | -2.83% | -10.06% |
| Cc1oc(-c2cccc(Cl)c2)nc1CSc1nc2ccccc2n2c(C)nnc12 | 0.94% | 1.96% |
| COc1cc(NC(=O)Cn2nc3c(N4CCCC(C)C4)nccn3c2=O)cc(OC)c1 (configuration not stated) | -12.69% | -14.56% |
| N#Cc1cccc(NC(=O)Cn2nc3c(Oc4ccccc4)nccn3c2=O)c1 | 10.16% | -2.65% |
